Shown is part of a subset that was picked to be rich in hits.
HT1080 IDH1KD tx: kills HT-1080 cells with IDH1 knockdown; AID 686971; HT-1080 IDH1 knockdown viability, ATP luminescence, 48 h; 2% of 360,000 active; Potency, µM (top dose mostly 46.1 µM), inactives show top-dose activity, negative = toxicity, hits mostly cytotoxic;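 also: potency is read from the fitted curve at half-maximal effect; 0% = DMSO wells and -100% = cell-free medium wells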
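After a 2 h attachment period, IDH1KD HT-1080 cells took pin-transferred compound for 48 h at 37 °C; ATP-based luminescence after 10 min room-temperature reagent incubation reported viability.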
12-LOX inh: blocks human arachidonate 12S-lipoxygenase; P18054; purified 12hLO, xylenol orange hydroperoxide absorbance; Potency, µM (titrated, usually from 108 µM), for inactives: at the highest dose activity change, negative = inhibition, hits mostly inhibitors; 1.1% of 580,000 active; also: potency is read from the fitted curve at half-maximal effect
Target sequence (P18054 whole entry, looked up): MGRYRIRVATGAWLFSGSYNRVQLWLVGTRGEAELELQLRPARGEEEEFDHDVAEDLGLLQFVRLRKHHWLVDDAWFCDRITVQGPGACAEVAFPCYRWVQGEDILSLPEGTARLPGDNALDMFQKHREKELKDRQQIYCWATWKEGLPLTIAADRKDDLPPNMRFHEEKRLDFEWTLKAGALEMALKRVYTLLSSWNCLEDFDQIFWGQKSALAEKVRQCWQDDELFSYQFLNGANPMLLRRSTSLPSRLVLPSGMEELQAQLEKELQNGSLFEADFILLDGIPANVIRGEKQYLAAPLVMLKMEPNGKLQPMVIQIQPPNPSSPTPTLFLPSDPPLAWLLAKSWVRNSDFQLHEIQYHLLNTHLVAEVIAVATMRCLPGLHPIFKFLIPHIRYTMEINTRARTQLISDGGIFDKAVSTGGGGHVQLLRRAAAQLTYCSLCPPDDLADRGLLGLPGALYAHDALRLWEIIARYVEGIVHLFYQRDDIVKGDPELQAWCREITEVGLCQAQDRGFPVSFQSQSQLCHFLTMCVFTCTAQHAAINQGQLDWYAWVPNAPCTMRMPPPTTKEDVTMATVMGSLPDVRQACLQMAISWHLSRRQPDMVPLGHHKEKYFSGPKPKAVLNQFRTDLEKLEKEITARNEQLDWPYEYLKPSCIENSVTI
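Hydroperoxide product was detected by ferrous iron/xylenol orange as the 573 to 405 nm absorbance ratio. Arachidonic acid at 40 uM (final) was turned over for 30 min at room temperature by 150 nM human 12hLO, pH 7.0 Hepes buffer, after 15 min compound preincubation.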
IL1B secr inh: inhibitors of inflammasome signaling (IL-1 beta secretion) | THP-1 LPS/ATP IL-1B secretion, AlphaLISA, 16 h; active compounds read low | activity change, % at 57.5 µM | 4.7% of 360,000 active | AID 743279; in the data active = activity change below about -50%; inconclusive = mostly about -30% to -49%
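Secreted IL-1B measured by AlphaLISA bead assay after 16 h compound exposure of THP-1 cells; compounds (final up to 57.5 uM) added 1 h before LPS (250 ng/mL) and ATP (1.25 mM) stimulation; lower signal means less secretion.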
TDP1 cell CPT: growth inhibition of DT40 Tdp1-/-;hTDP1 cells with camptothecin (screen for TDP1 inhibitors); Potency, µM (doses to about 46.2 µM), for the others: at the top dose activity change, negative = growth inhibition, hits mostly inhibitors; chicken DT40 Tdp1-/-;hTDP1 cells + 20 nM CPT, ATP luminescence, 48 h; 12% of 420,000 active; also: potency is read from the fitted curve at half-maximal effect; nearly all actives have a fitted effect of over 55% in size
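Cell growth measured by CellTiter-Glo luminescence after a minimum 48 h, 37 C compound exposure with 20 nM CPT in Tdp1-knockout DT40 cells stably expressing hTDP1, seeded 400/well; qHTS titration format.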
TDP1 cell noCPT: qHTS for Inhibitors of human tyrosyl-DNA phosphodiesterase 1 (TDP1): qHTS in cells in absence of CPT | DT40 Tdp1-/- hTDP1 cells, no CPT, ATP luminescence, 48 h | 15% of 420,000 active | Potency, µM (doses to about 46.2 µM), for inactives: at the highest dose activity change, negative = growth inhibition, usual class: inhibitors; also: potency is read from the fitted curve at half-maximal effect; nearly all actives have a fitted effect of over 55% in size
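Stably hTDP1-transfected Tdp1-null chicken DT40 cells were treated with library compounds minus camptothecin and grown for at least 48 hr at 37 °C, after which cellular ATP was quantified by luminescence.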
HT1080NT lethal: kills 2HG-producing HT-1080-NT fibrosarcoma cells; HT-1080-NT fibrosarcoma viability, CellTiter-Glo ATP luminescence, 48 h; Potency, µM (doses to about 46.1 µM), without a hit: at the top dose activity, negative = less viability, actives largely listed as cytotoxic; 1.6% of 360,000 active; AID 686970;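 also: NT is the 2HG producing partner of a matched IDH1 knockdown line; potency is read from the fitted curve at half-maximal effect; 0% = DMSO-treated cells and -100% = media-only wells without cells; nearly all actives have a fitted effect of over 55% in size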
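Viability by CellTiter-Glo luminescence after 48 h compound exposure at 37C of HT-1080-NT cells (750/well, RPMI, 5% FBS). % activity scaled between DMSO wells and medium-only wells, then curve-fitted and categorized by curve class.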
* marks the source's active call; other numbers are inactive results; i = inactive; ? = inconclusive; nt = no result given; [ ] = remark or other dose. Unless noted, calls follow the shape of the dose curve; as a rule, active = well fitted curve in the direction sought with a large enough effect; inconclusive = small, poorly fitted or top-dose-only effect, or another doubt; inactive = no such curve, though single readings can be large; an effect the other way counts as inactive or inconclusive. Unless noted, % is scaled to controls: 0 for no effect and ±100 for the full control effect.

SMILES | HT1080 IDH1KD tx | 12-LOX inh | IL1B secr inh | TDP1 cell CPT | TDP1 cell noCPT | HT1080NT lethal
C/C=C(\C)C(=O)NCCN1C2=NC[C@H](C(C)C)N2C[C@H]1Cc1ccc(O)cc1 | -3% | -34% | 26 | 0% | -5% | 0%
Cc1cccc(NC(=O)CSc2nc(-c3ccccc3)cn2-c2ccccc2)c1C | nt | ? | nt | ? | 23µM* | nt
Cc1onc(-c2ccccc2)c1C(=O)Nc1sccc1C#N | -23% | 9% | -65* | -5% | -16% | -21%
CCN1CCN(CCOc2ccc(Cl)cc2)CC1 | -2% | 1.4µM* | 12 | -4% | -11% | 0%
Cc1cnn(CC(=O)N2C[C@@H](CO)[C@H](c3ccccn3)C2)c1 | nt | 17% | nt | nt | nt | nt
OCCCNc1ncnc2oc(-c3ccccc3)c(-c3ccccc3)c12 | ? | -23% | -24 | ? | 16µM* | ?
C[C@@H](C(=O)Nc1ccc2ccccc2c1)[C@@H]1C[C@@]1(C)[C@@H](N)c1ccccc1 | -13% | -9% | -12 | ? | ? | -2%
Cc1ccc(C)c(NC(=O)Cn2c(=O)n(-c3ccccc3C)c(=O)c3c2c2cc(C)ccc2n3C)c1 | nt | -15% | nt | ? | -10% | nt
Cc1cccc(/C=C/c2nc3ccccc3c(=O)n2Cc2ccccc2)c1 | ? | -9% | -70* | ? | ? | ?
CN1C(=O)N(C)C2(CCN(CCOc3ccc(F)cc3)C2)C1=O (configuration not stated) | nt | 50µM* | nt | nt | nt | nt
CCOC(=O)C(=CNc1cc(OC)ccc1-n1cccc1)C(=O)OCC | -9% | 26% | ? | ? | 21µM* | -2%
O=C(CCCn1c(=O)[nH]c2ccccc2c1=O)NCCSCc1ccccc1 | 0% | 3% | 21 | -21% | -25% | -23%
O=C(CCC(=O)N/N=C/c1ccccc1[N+](=O)[O-])N/N=C/c1ccccc1[N+](=O)[O-] | nt | -11% | nt | nt | nt | nt
CCCn1c(CC)nc([N+](=O)[O-])c1Sc1ccc(F)cc1 | -22% | -9% | -19 | ? | ? | -13%
COc1ccc(S(=O)(=O)Nc2nc3ccccc3nc2Nc2ccc(C)c(C)c2)cc1 | nt | 19% | nt | nt | nt | nt
COc1ccc(CCN(C)CCCC(C#N)(c2cc(OC)c(OC)c(OC)c2)C(C)C)cc1OC (configuration not stated) | -15% | ? | -24 | ? | 21µM* | 1%
Cc1cc(Cn2nc(C(=O)NCc3cccc(Br)c3)cc2-c2ccccc2)on1 | -2% | -16% | -58* | ? | ? | ?
O=C1c2cc([N+](=O)[O-])ccc2-c2cc(Br)c(N=C(NO)C(F)(F)F)cc21 | -19% | -17% | -101* | -7% | ? | -17%
Cc1ccc(C)c(N2CCN(c3c(CN4CCCC4)c(=O)oc4ccccc34)CC2)c1 | nt | -25% | nt | 21µM* | 26µM* | nt
O=C(NC1CCCN(c2cc(-c3ccccc3)[nH]n2)C1)c1cc(F)ccc1Cl (configuration not stated) | nt | 14% | nt | nt | nt | nt
OC[C@H]1O[C@H](c2nc(-c3nc(-c4cccc(-n5cccc5)c4)no3)cs2)C[C@@H]1O | ? | 10% | -3 | ? | ? | -17%
CCOC(=O)Cc1cnc(NC(=O)CSc2nc(C(C)C)cc(=O)[nH]2)s1 | -2% | -18% | 2 | -5% | -6% | 2%
Cc1ccc(-n2c3c(c(=O)[nH]c2=O)C(NC(=O)c2ccccc2C)(C(F)(F)F)C(=O)N3)cc1 (configuration not stated) | nt | -20% | nt | 13µM* | 23µM* | nt
CCOC(=O)c1cc2c(=O)n3cccc(C)c3nc2n(Cc2ccco2)c1=NC(=O)c1ccc(C)cc1 | 7% | nt | -4 | -3% | -5% | 6%
O=C(c1ccco1)N1CCC2(CCN(Cc3ccccc3)CC2)CC1 | nt | 2%[57.4 µM] | nt | 22% | -12% | nt
SMILES | HT1080 IDH1KD tx | 12-LOX inh | IL1B secr inh | TDP1 cell CPT | TDP1 cell noCPT | HT1080NT lethal
O=C(O)COc1ccccc1/C=N/Nc1ccc(S(=O)(=O)Nc2ccc(Cl)cc2)cc1[N+](=O)[O-] | 4% | 32µM* | 8 | -14% | 17% | 0%
Cc1ccc2nc(-c3ccccc3)c(Cc3ccsc3)n2c1 | -6% | -5% | -13 | 15µM* | 16µM* | 1%
Cc1ccc(CCNC(=O)c2ccc3c(Cl)c4c(nc3c2)CCCC4)cc1 | nt | 3% | nt | ? | 18µM* | nt
C[C@H](c1ccccc1)N1C[C@H](COCc2ccccc2)Oc2cc(N3CCC[C@@H]3CO)ccc2S1(=O)=O | -29% | ? | ? | ? | ? | ?
COc1ccc(-c2cc(CNS(=O)(=O)c3ccc(F)cc3)on2)cc1 | -3% | 3% | 6 | 6% | ? | -3%
O=C(NCC1(COc2cnccn2)C[C@@H](O)[C@@H](O)C1)Nc1cccnc1 (some centres not stated) | nt | 25µM* | nt | nt | nt | nt
Cn1c(=O)c2c(nc(N3CCCC3)n2CCc2ccccc2)n(C)c1=O | nt | -15% | nt | nt | nt | nt
O=C(CCC(=O)c1ccc(F)cc1)Nc1ccc(-c2ccccc2)cc1 | nt | -2% | nt | nt | nt | nt
CSCC(=O)N1CC[C@H](NC(=O)NC(C)C)[C@H]1C(=O)N[C@H](Cc1ccccc1)C(N)=O | nt | 5% | nt | nt | nt | nt
CO[C@@H]1CO[C@H]2[C@@H]1OC[C@@H]2n1nnnc1C(C)C | nt | -8%[176 µM] | nt | nt | nt | nt
COc1cc(N2CCC(O)CC2)ccc1Nc1nnc(Cl)c(Nc2ccccc2S(C)(=O)=O)n1 | -16% | nt | 36 | 21µM* | 16µM* | ?
COCC(=O)Nc1ccc([C@@H](O)[C@H]2COCC(=O)N2Cc2ccccc2F)cc1 | nt | 51%[176 µM] | nt | nt | nt | nt
Cc1csc(NC(=O)C(C)Oc2ccc(Br)cc2)n1 (configuration not stated) | -24% | ? | -14 | -20% | ? | -1%
CCCC(=O)Nc1ccc(-c2csc(N/N=C\c3ccncc3)n2)cc1 | ? | ? | ? | 10µM* | 8.2µM* | ?
Cc1cc(C)c(Nc2n[nH]c(=S)s2)cc1C | 4% | 28µM* | 19 | -15% | ? | 0%
CCOC(=O)CSc1ccc(-c2nc3ccccc3[nH]2)cn1 | -23% | 0% | -82* | ? | ? | -20%
CC(=O)N1c2ccc(S(=O)(=O)NCC3CCC(C(=O)Nc4ccc(C)c(C)c4)CC3)cc2CC1C (configuration not stated) | nt | -21% | nt | 16µM* | 23µM* | nt
Cc1cccc(OCCNc2nc3c(c(=O)n(C)c(=O)n3C)n2C)c1 | 12% | ? | -1 | 16µM* | 16µM* | 9%

Screening results (PubChem)
